Values joined by “and” are separate entries in the source; they are usually repeats but may differ in a detail not shown here. Equal entries are not always repeated. Some structures have more than one record in an assay (separate samples or runs), and their calls can disagree. Active and inactive are the calls of the source. How the source made its calls: active means hit-call score of the fitted dose curve at least 0.9, where 1 is the maximum; inactive means score below 0.9.
How the values were obtained:
Settings in all cases: mRNA level, 48 h; actives raise or lower the signal
[1] = read-out: Lipase C (LIPC), LIPC (gene 3990); assay: LTEA_HepaRG_LIPC: Life Technologies and Expression Analysis (LTEA) Assay for Lipase C (LIPC) using HepaRG (AID 2283514)
How it was run: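 In this multiplexed gene-expression screen, human HepaRG cultures received test chemicals for 48 h across eight concentrations with 100 uM highest, in duplicate. Values reflect LIPC mRNA induction or suppression versus DMSO vehicle, from normalized qRT-PCR.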

[2] = read-out: Lipoprotein lipase (LPL), LPL (gene 4023); assay: LTEA_HepaRG_LPL: Life Technologies and Expression Analysis (LTEA) Assay for Lipoprotein lipase (LPL) using HepaRG (AID 2283515)
How it was run: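 Concentration-response testing used half-log steps from 100 uM in 0.5% DMSO on human HepaRG cells, 48 h, duplicate wells. Phenobarbital 1 mM served as induction control; LPL mRNA was normalized to ACTB, GAPDH, POLR2A.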

[3] = read-out: MicroRNA 122 (MIR122), gene 406906; assay: LTEA_HepaRG_MIR122: Life Technologies and Expression Analysis (LTEA) Assay for MicroRNA 122 (MIR122) using HepaRG (AID 2283516); further: the transcript read is the microRNA miR-122
How it was run: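 Human liver HepaRG cultures receive test chemicals for 48 h at eight half-log concentrations from 100 uM. Expression is quantified by qRT-PCR with ACTB/GAPDH/POLR2A normalization and fitted bidirectionally against 0.5% DMSO.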

[4] = read-out: matrix metalloproteinase-10 (MMP10), MMP10 (gene 4319); assay: LTEA_HepaRG_MMP10: Life Technologies and Expression Analysis (LTEA) Assay for matrix metalloproteinase-10 (MMP10) using HepaRG (AID 2283517)
How it was run: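 In differentiated HepaRG cultures kept in 0.5% DMSO, test chemicals act for 48 h over an eight-point range with a top dose of 100 uM. Expression is then quantified by TaqMan RT-PCR against ACTB, GAPDH and POLR2A.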

MYC, MYC (gene 4609) = assay: LTEA_HepaRG_MYC: Life Technologies and Expression Analysis (LTEA) Assay for MYC using HepaRG (AID 2283518)
How it was run: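 Cells are thawed, plated and cultured 48 h, then treated for 48 h with test chemicals (eight half-log concentrations from 100 uM, 0.5% DMSO vehicle). RNA is isolated and MYC expression quantified by qRT-PCR against three housekeeping genes.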

[5] = read-out: matrix metalloproteinase-3 (MMP3), MMP3 (gene 4314); assay: LTEA_HepaRG_MMP3: Life Technologies and Expression Analysis (LTEA) Assay for matrix metalloproteinase-3 (MMP3) using HepaRG (AID 2283519)
How it was run: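 Human liver HepaRG cultures received chemicals (top concentration 100 uM, 0.5% DMSO) for 48 h in duplicate. MMP3 mRNA induction or loss was then assessed via TaqMan qRT-PCR with housekeeping-gene normalisation.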

[6] = read-out: Paternally Expressed 10 (PEG10), PEG10 (gene 23089); assay: LTEA_HepaRG_PEG10: Life Technologies and Expression Analysis (LTEA) Assay for Paternally Expressed 10 (PEG10) using HepaRG (AID 2283520);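 on AC50: PEG10 transcript by qRT-PCR normalised to ACTB GAPDH and POLR2A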
How it was run: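 Human HepaRG cultures are dosed for 48 h across an eight-point half-log series starting at 100 uM, with 0.5% DMSO as vehicle and baseline. Gain or loss of PEG10 transcript is measured by qRT-PCR and fitted in both directions.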

[7] = read-out: Nuclear factor NF-kappa-B p105 subunit (Homo sapiens) (UniProt P19838); assay: LTEA_HepaRG_NFKB1: Life Technologies and Expression Analysis (LTEA) Assay for Nuclear Factor Kappa B Subunit 1 (NFKB1) using HepaRG (AID 2283521)
How it was run: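 Differentiated human HepaRG cells in serum-free induction medium with 0.5% DMSO were exposed for 48 h to eight half-log concentrations, top 100 uM, in duplicate. NFKB1 mRNA measured by Fluidigm TaqMan qRT-PCR, normalised to ACTB, GAPDH and POLR2A; bidirectional fit versus DMSO.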

[8] = read-out: Protein phosphatase 2A (PPP2R4), PTPA (gene 5524); assay: LTEA_HepaRG_PPP2R4: Life Technologies and Expression Analysis (LTEA) Assay for Protein phosphatase 2A (PPP2R4) using HepaRG (AID 2283522)
How it was run: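 Cells were plated, cultured 48 h, switched to serum-free induction medium, then dosed for 48 h (8 points, max 100 uM, 0.5% DMSO). RNA was isolated and PPP2R4 expression measured by TaqMan qRT-PCR.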

[9] = read-out: Phosphatase and tensin (PTEN), PTEN (gene 5728); assay: LTEA_HepaRG_PTEN: Life Technologies and Expression Analysis (LTEA) Assay for Phosphatase and tensin (PTEN) using HepaRG (AID 2283523)
How it was run: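 Expression of PTEN is quantified in the human liver line HepaRG following two days of dosing (top concentration 100 uM, half-log dilutions, 0.5% DMSO). Values derive from bidirectional curve fitting relative to DMSO controls.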

[10] = read-out: solute carrier (SLC22A1), SLC22A1 (gene 6580); assay: LTEA_HepaRG_SLC22A1: Life Technologies and Expression Analysis (LTEA) Assay for solute carrier (SLC22A1) using HepaRG (AID 2283524);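 on AC50: TaqMan qRT-PCR normalized to ACTB GAPDH and POLR2A housekeeping genes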
How it was run: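 Transcript induction or suppression of SLC22A1 in human HepaRG cultures is scored after 48 h chemical treatment, with DMSO (0.5%) as baseline for bidirectional fitting. Concentrations span eight half-log points topping at 100 uM.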

[11] = read-out: Pyruvate Dehydrogenase Kinase 4 (PDK4), PDK4 (gene 5166); assay: LTEA_HepaRG_PDK4: Life Technologies and Expression Analysis (LTEA) Assay for Pyruvate Dehydrogenase Kinase 4 (PDK4) using HepaRG (AID 2283525)
How it was run: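 Eight-point, half-log concentration series (max 100 uM, 0.5% DMSO) applied to differentiated HepaRG cells for 48 h in duplicate. Endpoint: PDK4 mRNA induction or repression by qRT-PCR against DMSO baseline.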

[12] = read-out: NAD(P)H dehydrogenase [quinone] 1 (NQO1), NQO1 (gene 1728); assay: LTEA_HepaRG_NQO1: Life Technologies and Expression Analysis (LTEA) Assay for NAD(P)H dehydrogenase [quinone] 1 (NQO1) using HepaRG (AID 2283526)
How it was run: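 Transcript induction or suppression is quantified by qRT-PCR in human HepaRG liver cells dosed for 48 hours. Eight half-log concentrations topping at 100 uM are used, with 0.5% DMSO as vehicle and baseline.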

[13] = read-out: Nuclear factor erythroid 2-related factor 2 (Homo sapiens) (UniProt Q16236); assay: LTEA_HepaRG_NFE2L2: Life Technologies and Expression Analysis (LTEA) Assay for Nuclear factor erythroid 2-related factor 2 (NFE2L2) Transcription Factor using HepaRG (AID 2283527)
How it was run: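 Human liver HepaRG line treated in duplicate for 48 h with an eight-point series topping at 100 uM. Gene expression of NFE2L2 by qRT-PCR, bidirectionally fitted against the vehicle control.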

[14] = read-out: Signal transducer and activator of transcription 3 (Homo sapiens) (UniProt P40763); assay: LTEA_HepaRG_STAT3: Life Technologies and Expression Analysis (LTEA) Assay for Signal transducer and activator of transcription (STAT3) using HepaRG (AID 2283529)
How it was run: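 In this transcriptional endpoint, HepaRG cultures receive test chemicals at up to 100 uM for 48 h, tested in duplicate. STAT3 mRNA is normalized to ACTB, GAPDH and POLR2A.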

[15] = read-out: solute carrier (SLCO1B1), SLCO1B1 (gene 10599); assay: LTEA_HepaRG_SLCO1B1: Life Technologies and Expression Analysis (LTEA) Assay for solute carrier (SLCO1B1) using HepaRG (AID 2283530)
How it was run: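 Gain or loss of SLCO1B1 mRNA is fitted against the 0.5% DMSO vehicle in human HepaRG liver cells treated 48 h at up to 100 uM in half-log steps. Expression comes from qRT-PCR normalized to endogenous controls.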

[16] = read-out: Transforming Growth Factor (TGFA), TGFA (gene 7039); assay: LTEA_HepaRG_TGFA: Life Technologies and Expression Analysis (LTEA) Assay for Transforming Growth Factor (TGFA) using HepaRG (AID 2283532)
How it was run: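 Gene expression of TGFA was quantified by qRT-PCR after human HepaRG cells were treated for 48 h with test chemicals (eight concentrations, highest 100 uM, 0.5% DMSO). Activity in either direction was fitted relative to DMSO.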

[17] = read-out: Transforming Growth Factor (TGFB1), TGFB1 (gene 7040); assay: LTEA_HepaRG_TGFB1: Life Technologies and Expression Analysis (LTEA) Assay for Transforming Growth Factor (TGFB1) Transporter using HepaRG (AID 2283533)
How it was run: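 Expression change of TGFB1 in human HepaRG cells is measured after a 48 h chemical exposure, up to 100 uM in 0.5% DMSO vehicle. Curves are fitted in both directions relative to the DMSO baseline.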

TIMP1, TIMP1 (gene 7076) = assay: LTEA_HepaRG_TIMP1: Life Technologies and Expression Analysis (LTEA) Assay for TIMP1 using HepaRG (AID 2283534)
How it was run: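 We dosed human liver HepaRG cultures for 48 hours with up to 100 uM test chemical and measured TIMP1 expression by qRT-PCR. Activity in either direction is fitted relative to the 0.5% DMSO vehicle.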

[18] = read-out: Tumor necrosis factor receptor 1 (TNFRSF1A), TNFRSF1A (gene 7132); assay: LTEA_HepaRG_TNFRSF1A: Life Technologies and Expression Analysis (LTEA) Assay for Tumor necrosis factor receptor 1 (TNFRSF1A) using HepaRG (AID 2283535)
How it was run: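 Expression of TNFRSF1A in human HepaRG liver cells was measured by qRT-PCR 48 h after chemical dosing (maximum 100 uM). Bidirectional curve fitting used 0.5% DMSO as baseline.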

Measured: AC50

Chain of Signal transducer and activator of transcription 3 (Homo sapiens) (P40763 whole entry, looked up): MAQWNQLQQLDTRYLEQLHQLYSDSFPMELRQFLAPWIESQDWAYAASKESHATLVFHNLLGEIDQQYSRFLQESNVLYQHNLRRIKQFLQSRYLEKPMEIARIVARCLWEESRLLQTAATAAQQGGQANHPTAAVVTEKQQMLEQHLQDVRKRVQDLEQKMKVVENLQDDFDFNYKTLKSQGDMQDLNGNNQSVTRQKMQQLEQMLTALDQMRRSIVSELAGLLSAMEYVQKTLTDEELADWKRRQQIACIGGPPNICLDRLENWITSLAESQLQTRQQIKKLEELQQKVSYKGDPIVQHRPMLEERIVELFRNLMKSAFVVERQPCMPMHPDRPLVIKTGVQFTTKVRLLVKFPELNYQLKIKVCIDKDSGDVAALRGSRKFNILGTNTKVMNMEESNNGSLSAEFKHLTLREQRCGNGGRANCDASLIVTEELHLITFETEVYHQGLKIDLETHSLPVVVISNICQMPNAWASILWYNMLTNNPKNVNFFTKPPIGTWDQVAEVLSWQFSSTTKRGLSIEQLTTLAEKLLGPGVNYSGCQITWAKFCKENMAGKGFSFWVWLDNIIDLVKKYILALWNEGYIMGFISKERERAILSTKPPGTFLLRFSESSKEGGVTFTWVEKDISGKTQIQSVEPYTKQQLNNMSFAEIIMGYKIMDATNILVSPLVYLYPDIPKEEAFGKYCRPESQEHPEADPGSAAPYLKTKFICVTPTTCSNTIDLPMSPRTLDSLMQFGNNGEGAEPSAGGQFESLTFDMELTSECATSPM
Chain of Nuclear factor erythroid 2-related factor 2 (Homo sapiens) (Q16236 whole entry, looked up): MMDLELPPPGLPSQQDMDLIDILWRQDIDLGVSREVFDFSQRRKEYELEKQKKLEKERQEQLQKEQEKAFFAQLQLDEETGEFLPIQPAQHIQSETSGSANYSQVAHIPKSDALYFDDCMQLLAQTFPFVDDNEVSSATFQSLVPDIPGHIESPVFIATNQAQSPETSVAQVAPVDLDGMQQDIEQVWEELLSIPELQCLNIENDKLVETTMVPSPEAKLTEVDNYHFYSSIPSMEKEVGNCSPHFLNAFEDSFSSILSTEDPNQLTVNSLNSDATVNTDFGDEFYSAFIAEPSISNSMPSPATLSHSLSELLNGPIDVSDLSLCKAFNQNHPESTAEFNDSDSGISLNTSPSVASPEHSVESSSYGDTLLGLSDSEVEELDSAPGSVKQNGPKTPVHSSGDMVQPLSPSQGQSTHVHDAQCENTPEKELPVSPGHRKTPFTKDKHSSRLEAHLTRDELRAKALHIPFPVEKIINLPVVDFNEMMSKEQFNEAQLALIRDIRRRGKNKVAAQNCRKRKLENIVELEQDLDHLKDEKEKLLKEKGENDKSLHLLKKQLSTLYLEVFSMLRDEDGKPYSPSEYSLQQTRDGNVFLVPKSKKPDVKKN
Chain of Nuclear factor NF-kappa-B p105 subunit (Homo sapiens) (P19838 whole entry, looked up): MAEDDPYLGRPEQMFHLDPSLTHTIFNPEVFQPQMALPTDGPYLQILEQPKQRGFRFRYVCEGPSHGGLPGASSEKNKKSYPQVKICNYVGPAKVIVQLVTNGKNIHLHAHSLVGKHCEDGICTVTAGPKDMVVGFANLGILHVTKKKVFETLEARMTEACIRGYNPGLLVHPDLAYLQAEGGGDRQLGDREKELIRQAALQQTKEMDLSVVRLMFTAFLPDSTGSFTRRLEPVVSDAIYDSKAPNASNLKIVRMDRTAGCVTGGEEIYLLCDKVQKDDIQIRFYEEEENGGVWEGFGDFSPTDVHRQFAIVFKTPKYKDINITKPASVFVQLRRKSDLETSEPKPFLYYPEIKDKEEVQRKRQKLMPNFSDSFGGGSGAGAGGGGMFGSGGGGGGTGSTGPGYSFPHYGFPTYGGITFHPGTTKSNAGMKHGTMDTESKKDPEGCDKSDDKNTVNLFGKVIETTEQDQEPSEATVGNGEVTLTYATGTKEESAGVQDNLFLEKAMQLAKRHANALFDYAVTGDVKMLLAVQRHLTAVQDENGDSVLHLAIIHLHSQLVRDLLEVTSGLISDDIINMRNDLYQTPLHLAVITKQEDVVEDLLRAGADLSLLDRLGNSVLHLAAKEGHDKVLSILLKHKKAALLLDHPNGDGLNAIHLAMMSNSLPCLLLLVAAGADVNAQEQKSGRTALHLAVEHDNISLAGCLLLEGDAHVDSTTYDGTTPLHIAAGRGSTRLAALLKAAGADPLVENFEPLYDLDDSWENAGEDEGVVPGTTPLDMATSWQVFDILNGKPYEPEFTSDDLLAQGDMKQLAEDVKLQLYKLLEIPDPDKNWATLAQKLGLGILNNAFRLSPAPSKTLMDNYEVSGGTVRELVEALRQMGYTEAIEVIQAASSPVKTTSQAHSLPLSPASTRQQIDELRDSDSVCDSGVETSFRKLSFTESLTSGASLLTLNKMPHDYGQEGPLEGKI

COc1cc(-c2ccc(N)c(OC)c2)ccc1N
active: [1] 50 µM | [3] 79.7 µM | MYC, MYC (gene 4609) 50 µM | [5] 39.3 µM and 2.3 µM | [6] 50 µM | [10] 50 µM | [13] 50 µM
inactive: [1] | [2] | [3] | [4] | MYC, MYC (gene 4609) | [7] | [8] | [9] | [10] | [11] | [12] | [13] | [14] | [15] | [16] | [17] | TIMP1, TIMP1 (gene 7076) | [18]

O=[N+]([O-])c1ccc(O)c([N+](=O)[O-])c1
active: [1] 12 µM | [3] 23.1 µM | MYC, MYC (gene 4609) 89.6 µM | [6] 13.2 µM | [7] 13 µM | [8] 13.1 µM | [9] 31.8 µM | [10] 25.2 µM | [11] 11.8 µM | [12] 12.7 µM | [13] 12.7 µM | [14] 12.8 µM | [15] 20.4 µM | TIMP1, TIMP1 (gene 7076) 12.6 µM | [18] 4.42 µM
inactive: [2] | [4] | [5] | [16] | [17]

CC12CC1(C)C(=O)N(c1cc(Cl)cc(Cl)c1)C2=O (stereo not drawn)
active: [6] 10.3 µM | [10] 11.2 µM | [11] 16.2 µM
inactive: [1] | [2] | [3] | [4] | MYC, MYC (gene 4609) | [5] | [7] | [8] | [9] | [12] | [13] | [14] | [15] | [16] | [17] | TIMP1, TIMP1 (gene 7076) | [18]

O=C(O)C(F)(F)C(F)(F)C(F)(F)C(F)(F)C(F)(F)C(F)(F)C(F)(F)C(F)(F)C(F)(F)C(F)(F)F
inactive: [1] | [4] | MYC, MYC (gene 4609) | [5] | [6] | [7] | [8] | [9] | [11] | [12] | [13] | [14] | [15] | [16] | [17] | TIMP1, TIMP1 (gene 7076) | [18]
active: [2] 47.8 µM

Source: PubChem BioAssay (EPA / NIEHS)
